Data taken from PubChem BioAssay AID1159580 (chemical genetic matrix, 2015).
“And” between values parts separate entries of the source, which are not always exact repeats. Equal values may be shown once. Screen size: about 5,500 compounds; about 2,000 (36%) were called active. Roughly 18% stayed inconclusive and do not appear here. No stated cut-off is given here; in the data, active means normalized growth mostly below about 0.91 (no sharp cut-off); inconclusive means no clear call, values can overlap the other calls; inactive means mostly above about 0.92. Some of the results follow.

Assay: chemical genetic growth profiling, strain panel (AID 1159580);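 further: tested at 20 µM; growth read once vehicle control cultures reached saturation at 30 °C; 1 = growth at the plate median or of vehicle wells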
Settings: growth OD

Measured: normalized growth

CC1=C(/C=C/C(C)=C/C=C/C(C)=C\C(=O)O)C(C)(C)CCC1
inactive: S. cerevisiae deletion strains, locus YJR075W, strain HOC1, stronger effect = lower value 0.962 and 1.01 | S. cerevisiae deletion strains, locus YKL009W, strain mrt4, stronger effect = lower value 0.94 | S. cerevisiae deletion strains, locus YKL068W, stronger effect = lower value 1 | S. cerevisiae deletion strains, locus YKL085W, strain MDH1 (second series), stronger effect = lower value 0.941 | S. cerevisiae deletion strains, locus YKL085W, strain MDH1, stronger effect = lower value 0.941 | S. cerevisiae deletion strains, locus YKL160W, strain elf1, stronger effect = lower value 0.977 | S. cerevisiae deletion strains, locus YKL190W, strain CNB1, stronger effect = lower value 0.989 | S. cerevisiae deletion strains, locus YKR001C, strain vps1, stronger effect = lower value 0.942 | S. cerevisiae deletion strains, locus YKR026C, strain gcn3, stronger effect = lower value 0.982 | S. cerevisiae deletion strains, locus YKR091W, strain srl3, stronger effect = lower value 0.988 | S. cerevisiae deletion strains, locus YLL001W, strain dnm1, stronger effect = lower value 0.93 | S. cerevisiae deletion strains, locus YLL026W, stronger effect = lower value 0.966 | S. cerevisiae deletion strains, locus YLL041C, strain sdh2, stronger effect = lower value 0.99 | S. cerevisiae deletion strains, locus YLR027C, strain aat2, stronger effect = lower value 0.958 | S. cerevisiae deletion strains, locus YLR039C, strain RIC1, stronger effect = lower value 0.866 | S. cerevisiae deletion strains, locus YLR058C, strain SHM2, stronger effect = lower value 1 | S. cerevisiae deletion strains, locus YLR102C, strain apc9, stronger effect = lower value 1 | S. cerevisiae deletion strains, locus YLR113W, strain HOG1, stronger effect = lower value 1.08 | S. cerevisiae deletion strains, locus YLR221C, strain rsa3, stronger effect = lower value 1.02 | S. cerevisiae deletion strains, locus YLR258W, strain gsy2, stronger effect = lower value 0.992 | S. cerevisiae deletion strains, locus YLR262C, strain YPT6 (second series), stronger effect = lower value 0.925 | S. cerevisiae deletion strains, locus YLR262C, strain YPT6, stronger effect = lower value 0.875 | S. cerevisiae deletion strains, locus YLR268W, strain sec22, stronger effect = lower value 0.966 | S. cerevisiae deletion strains, locus YLR320W, strain mms22, stronger effect = lower value 0.993 | S. cerevisiae deletion strains, locus YLR330W, strain CHS5, stronger effect = lower value 1.01 | S. cerevisiae deletion strains, locus YLR342W, strain FKS1 (second series), stronger effect = lower value 0.952 | S. cerevisiae deletion strains, locus YLR342W, strain FKS1, stronger effect = lower value 0.953 | S. cerevisiae deletion strains, locus YLR357W, strain rsc2, stronger effect = lower value 0.982 | S. cerevisiae deletion strains, locus YLR370C, strain arc18, stronger effect = lower value 0.996 | S. cerevisiae deletion strains, locus YLR371W, strain rom2, stronger effect = lower value 1.01 | S. cerevisiae deletion strains, locus YLR384C, strain iki3, stronger effect = lower value 0.973 | S. cerevisiae deletion strains, locus YLR418C, strain cdc73, stronger effect = lower value 0.846 | S. cerevisiae deletion strains, locus YML016C, strain PPZ1, stronger effect = lower value 1 | S. cerevisiae deletion strains, locus YML032C, strain rad52, stronger effect = lower value 0.978 | S. cerevisiae deletion strains, locus YML120C, strain ndi1, stronger effect = lower value 0.977 | S. cerevisiae deletion strains, locus YML124C, strain tub3, stronger effect = lower value 0.998 | S. cerevisiae deletion strains, locus YMR058W, strain fet3, stronger effect = lower value 0.978 | S. cerevisiae deletion strains, locus YMR078C, strain ctf18, stronger effect = lower value 0.998 | S. cerevisiae deletion strains, locus YMR125W, strain sto1, stronger effect = lower value 1.01 | S. cerevisiae deletion strains, locus YMR129W, stronger effect = lower value 0.987 | S. cerevisiae deletion strains, locus YMR205C, strain PFK2, stronger effect = lower value 0.971 | S. cerevisiae deletion strains, locus YMR223W, strain ubp8, stronger effect = lower value 0.976 | S. cerevisiae deletion strains, locus YMR231W, strain pep5, stronger effect = lower value 0.98 | S. cerevisiae deletion strains, locus YMR263W, strain SAP30, stronger effect = lower value 0.956 | S. cerevisiae deletion strains, locus YMR307W, strain GAS1, stronger effect = lower value 0.909 and 1.05 | S. cerevisiae deletion strains, locus YNL067W, strain RPL9B, stronger effect = lower value 0.951 | S. cerevisiae deletion strains, locus YNL071W, strain lat1, stronger effect = lower value 0.994 | S. cerevisiae deletion strains, locus YNL128W, strain TEP1, stronger effect = lower value 0.985 | S. cerevisiae deletion strains, locus YNL153C, strain GIM3, stronger effect = lower value 0.933 | S. cerevisiae deletion strains, locus YNL175C, strain NOP13, stronger effect = lower value 1.02 | S. cerevisiae deletion strains, locus YNL183C, strain NPR1, stronger effect = lower value 0.952 | S. cerevisiae deletion strains, locus YNL197C, strain WHI3, stronger effect = lower value 1.03 | S. cerevisiae deletion strains, locus YNL209W, strain ssb2, stronger effect = lower value 0.988 | S. cerevisiae deletion strains, locus YNL224C, strain SQS1, stronger effect = lower value 1.01 | S. cerevisiae deletion strains, locus YNL233W, strain BNI4, stronger effect = lower value 0.947 | S. cerevisiae deletion strains, locus YNL248C, strain rpa49, stronger effect = lower value 1.02 | S. cerevisiae deletion strains, locus YNL250W, strain rad50, stronger effect = lower value 0.992 | S. cerevisiae deletion strains, locus YNL271C, strain bni1, stronger effect = lower value 0.994 | S. cerevisiae deletion strains, locus YNL298W, strain CLA4, stronger effect = lower value 0.979 | S. cerevisiae deletion strains, locus YNL307C, strain MCK1, stronger effect = lower value 0.931 | S. cerevisiae deletion strains, locus YNL322C, strain KRE1 (second series), stronger effect = lower value 0.986 | S. cerevisiae deletion strains, locus YNL322C, strain KRE1, stronger effect = lower value 0.997 and 1.03 | S. cerevisiae deletion strains, locus YNR049C, strain mso1, stronger effect = lower value 0.988 | S. cerevisiae deletion strains, locus YNR052C, strain pop2, stronger effect = lower value 1.01 | S. cerevisiae deletion strains, locus YOL006C, strain TOP1, stronger effect = lower value 0.909 | S. cerevisiae deletion strains, locus YOL012C, strain htz1 0.855 | S. cerevisiae deletion strains, locus YOL147C, strain pex11, stronger effect = lower value 0.995 | S. cerevisiae deletion strains, locus YOR001W, strain rrp6, stronger effect = lower value 0.965 | S. cerevisiae deletion strains, locus YOR061W, strain CKA2, stronger effect = lower value 1.01 | S. cerevisiae deletion strains, locus YOR069W, strain VPS5, stronger effect = lower value 1.01 | S. cerevisiae deletion strains, locus YOR070C, strain gyp1, stronger effect = lower value 0.996 | S. cerevisiae deletion strains, locus YOR080W, strain dia2, stronger effect = lower value 0.986 | S. cerevisiae deletion strains, locus YOR083W, strain WHI5 (second series), stronger effect = lower value 1.03 | S. cerevisiae deletion strains, locus YOR083W, strain WHI5, stronger effect = lower value 0.954 | S. cerevisiae deletion strains, locus YOR106W, strain vam3, stronger effect = lower value 0.927 | S. cerevisiae deletion strains, locus YOR136W, strain idh2, stronger effect = lower value 0.991 | S. cerevisiae deletion strains, locus YOR144C, strain elg1, stronger effect = lower value 1.01 | S. cerevisiae deletion strains, locus YOR184W, strain ser1, stronger effect = lower value 0.95 | S. cerevisiae deletion strains, locus YOR231W, strain MKK1, stronger effect = lower value 1.05 | S. cerevisiae deletion strains, locus YOR265W, strain rbl2, stronger effect = lower value 0.987 | S. cerevisiae deletion strains, locus YOR270C, strain vph1, stronger effect = lower value 0.835 | S. cerevisiae deletion strains, locus YOR290C, strain snf2, stronger effect = lower value 1.01 | S. cerevisiae deletion strains, locus YOR316C, strain cot1, stronger effect = lower value 1.01 | S. cerevisiae deletion strains, locus YPL051W, strain arl3, stronger effect = lower value 0.983 | S. cerevisiae deletion strains, locus YPL055C, strain LGE1, stronger effect = lower value 0.918 | S. cerevisiae deletion strains, locus YPL078C, strain atp4, stronger effect = lower value 0.947 | S. cerevisiae deletion strains, locus YPL106C, strain sse1, stronger effect = lower value 1.02 | S. cerevisiae deletion strains, locus YPL240C, strain hsp82, stronger effect = lower value 0.977 | S. cerevisiae deletion strains, locus YPL241C, strain CIN2, stronger effect = lower value 1.01 | S. cerevisiae deletion strains, locus YPL256C, strain CLN2, stronger effect = lower value 1.04 | S. cerevisiae deletion strains, locus YPR119W, strain clb2, stronger effect = lower value 1 | S. cerevisiae deletion strains, locus YPR141C, strain kar3, stronger effect = lower value 0.989 | S. cerevisiae deletion strains, locus YPR163C, strain tif3, stronger effect = lower value 1 | S. cerevisiae deletion strains, locus YPR167C, strain met16, stronger effect = lower value 1 | S. cerevisiae deletion strains, strain wtn01, stronger effect = lower value 0.956 | S. cerevisiae strains, strain wild type, stronger effect = lower value 0.975
